Values without a mark were called inactive. How the calls were made is not given here.
Potency means the concentration at half of the fitted maximal effect.

The subject of the test is HIV-1 nucleocapsid protein NCp7 (binding to TG oligonucleotide). In words: HIV Nucleocapsid (AID 346).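 Further: potency is for inhibitors that block NC binding and lower polarization.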 The note with it: HIV-1 NC / fluorescein-TGTGTGTG probe, fluorescence polarization. The method in brief:
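Fluorescence polarization binding of 100 nM HIV-1 NC to 10 nM fluorescein-labelled TG4xF oligonucleotide. Buffer was Hepes pH 7.5 with 250mM NaCl, 1uM ZnCl2, TCEP and 2-mercaptoethanol. Compounds were incubated 1 hr at room temperature before the read.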
For orientation: In fluorescence polarisation assays a small probe gives low polarisation when free and higher when bound to something large.
Turning to `CN(Cc1ccco1)c1ncnc2ccc(-c3ccccc3C(F)(F)F)cc12`, the Potency is over 20 µM. For the compound `Cc1cnc(CNc2ncncc2-c2ccc3c(c2)OCO3)cn1`, the Potency is over 20 µM. For `CC(=O)N1CCC2(CC1)CN(c1ccccc1)C2`, the Potency is over 20 µM. With `FC(F)(F)c1ccccc1-c1cncnc1NCCc1cnc[nH]1`, the Potency was over 20 µM. Turning to `O=C(c1csnn1)N1CCC2(CC1)CN(c1ccccc1)C2`, the Potency was over 20 µM. Consider `COc1ccc(CNc2ccnc(-c3ccc(C(=O)N(C)C)cc3)n2)c(OC)c1`, for which the Potency is over 20 µM. Turning to `CC(C)NC(=O)N1CC[C@@]2(CCCN(C(=O)c3ccco3)C2)C1`, the Potency was over 20 µM. Take `COc1ccc2[nH]cc(CCNc3ncnc4ccc(-c5ccc6c(c5)OCO6)cc34)c2c1`: the Potency is over 20 µM.

Take `O=C(c1csnn1)N1CCC2(CCN(Cc3cc(C(F)(F)F)cc(C(F)(F)F)c3)CC2)CC1`: the Potency was over 20 µM. Take `Cc1cnc(CNc2ncncc2-c2cccnc2)cn1`: the Potency was over 20 µM. Take `CN(C)c1ccc(-c2cncnc2Nc2ccc(F)cc2)cc1`: the Potency is over 20 µM. In the case of `N#CCCn1c(=O)c(-c2cc(F)cc(F)c2)nc2cnc(N3CCOCC3)nc21`, the Potency is over 20 µM. As for `COc1cccc(Cn2c(=O)c(C)nc3cnc(Oc4ccccc4)nc32)c1`, the Potency is over 20 µM. Take `O=c1cnc2cnc(Oc3ccccc3)nc2n1Cc1cccs1`: the Potency was over 20 µM. As for `CN1CCN(c2ncc3nc(CCc4ccccc4)c(=O)n(C)c3n2)CC1`, the Potency is over 20 µM. With `CCNc1ncc2nc(-c3cccs3)c(=O)n(Cc3ccc(F)cc3)c2n1` the figure was over 20 µM. Turning to `N#Cc1cccc(NC(=O)N2CC[C@@]3(CCCN(S(=O)(=O)c4ccccc4)C3)C2)c1`, the Potency is over 20 µM.

Turning to `O=C(c1csnn1)N1CCC[C@@]2(CCN(c3ncccn3)C2)C1`, the Potency is over 20 µM. Consider `COc1ccccc1CCn1c(=O)c(-c2ccccc2)nc2cncnc21`, for which the Potency is over 20 µM. Regarding `Cc1noc(C)c1C(=O)N1CCC2(CCCN(c3ccncc3)C2)CC1`, the Potency is over 20 µM. Regarding `COc1cccc(-c2ccc3ncnc(N4CCOCC4)c3c2)c1`, the Potency was over 20 µM. `O=S(=O)(c1ccccc1)N1CCC2(CC1)CN(c1ccccn1)C2`: the Potency was over 20 µM. Consider `Cc1noc(C)c1-c1cc(NCc2cccnc2)ncn1`, for which the Potency is over 20 µM.

On to `CCNc1ncc2nc(-c3ccccc3)c(=O)n(-c3ccc(OC)cc3)c2n1`, for which the Potency was over 20 µM.

On to `COc1ccccc1CNc1ccnc(-c2ccccc2OC)n1`, for which the Potency was over 20 µM. As for `COCCNc1ncnc2ccc(-c3cccc(NS(C)(=O)=O)c3)cc12`, the Potency is over 20 µM. With `Cc1nc2cnc(N(C)C)nc2n(-c2ccccc2)c1=O` the figure was over 4 µM; with `O=C(c1ccco1)N1CCC2(CC1)CN(c1ccccc1)C2`, over 20 µM; with `FC(F)(F)c1ccccc1-c1cncnc1NCc1ccccc1`, over 20 µM. With `COc1ccc2[nH]cc(CCNc3ncnc4ccc(-c5cccnc5)cc34)c2c1` the figure was over 20 µM; with `CC(C)NC(=O)N1CC[C@@]2(CCCN(C(=O)Oc3ccccc3)C2)C1`, over 20 µM. Take `COc1cccc(-c2ccc3ncnc(N4CCNCC4)c3c2)c1`: the Potency is over 20 µM. `N#Cc1cccc(-c2ccc3ncnc(NCCN4CCOCC4)c3c2)c1`: the Potency was over 20 µM. As for `O=C(c1cnccn1)N1CCC2(CC1)CCN(c1cccc(-c3ccccc3)c1)CC2`, the Potency is over 20 µM.

In the case of `O=C(Nc1ccccc1)N1CC[C@@]2(CCCN(C(=O)c3cnccn3)C2)C1`, the Potency is over 20 µM. Regarding `Cn1c(=O)c(-c2ccc(Cl)cc2)nc2cnc(N3CCOCC3)nc21`, the Potency was over 20 µM.

As for `COc1ccc(CNc2ccnc(-c3ccc4c(c3)OCO4)n2)c(OC)c1`, the Potency is over 20 µM. In the case of `CCNc1ncc2nc(-c3cc(F)cc(F)c3)c(=O)n(C[C@H]3CCCO3)c2n1`, the Potency is over 20 µM. For `O=c1cnc2cnc(N3CCOCC3)nc2n1C[C@H]1CCCO1`, the Potency was over 20 µM.

Turning to `CN(C)C(=O)c1ccc(-c2cc(N(C)Cc3ccco3)ncn2)cc1`, the Potency was over 20 µM.

Values taken from PubChem BioAssay (NCATS).
